The results in this text go back to PubChem BioAssay (NCI).

Among the test systems are DU-145 prostate; K-562 leukemia; MALME-3M melanoma; MDA-MB-231 breast; RXF 393 renal; SF-268 CNS; SF-295 CNS; SF-539 CNS; UACC-257 melanoma; M14 melanoma; HCT-15 colon; HT29 colon; SNB-75 CNS; SNB-19 CNS; U251 CNS; PC-3 prostate; SK-MEL-5 melanoma; UACC-62 melanoma; LOX IMVI melanoma; SK-MEL-28 melanoma.
Holding throughout (experiment): NCI-60 one-dose screen, 48 h (100 = growth as untreated, 0 = no growth, -100 = all killed)
What all share (conditions): 10 µM unless noted

Each structure is given as a SMILES string. About 83,000 compounds went through this panel and 20% of them were active in at least one assay; those are over-represented in the sample as a whole.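 The endpoint reported here, percent growth, reads 100 for growth as untreated, 0 for no net growth and -100 for all cells dead.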 Unmarked numbers belong to inactive results. Active and inactive are the calls of the source. How the source made its calls: active means growth percent below 10; inactive means the rest.

`Brc1cc(-c2cc(-c3ccc4c(c3)OCCO4)[nH]n2)cs1`: the growth was 54.2% in the experiment with DU-145 prostate; 15% in the experiment with K-562 leukemia; 35.5% in the experiment on MALME-3M melanoma; 51.6% in the experiment on MDA-MB-231 breast; 47.5% in the experiment on RXF 393 renal; 62.6% with SF-268 CNS. Besides, the growth is 41.7% with SF-295 CNS; 41% in the experiment on SF-539 CNS; 76.4% in the experiment on UACC-257 melanoma; 35% with M14 melanoma; 24.4% in the experiment with HCT-15 colon; 22.6% with HT29 colon. Moreover, the growth in the experiment with SNB-75 CNS is 19.9%; with SNB-19 CNS, 56.9%; with U251 CNS, 40%; in the experiment on PC-3 prostate, 61.8%; in the experiment with SK-MEL-5 melanoma, 23.5%; in the experiment with UACC-62 melanoma, 54.7%. In addition, the growth was 42.3% with LOX IMVI melanoma and 58.6% in the experiment with SK-MEL-28 melanoma.

Take `Oc1[nH]c2ccc(Cl)cc2c1N=Nc1nc(N=Nc2c(O)[nH]c3ccc(Cl)cc23)nc(N2CCOCC2)n1`: the growth in the experiment on DU-145 prostate is 88.4%; with K-562 leukemia, 32.9%; in the experiment with MALME-3M melanoma it was 56.4%; in the experiment on MDA-MB-231 breast, 36.3%; with RXF 393 renal, 13.7%; with SF-268 CNS it was 49.1%. The growth with SF-295 CNS was 45.7%; in the experiment with SF-539 CNS, 16%; with UACC-257 melanoma, 82%; in the experiment with M14 melanoma, 77.5%; with HCT-15 colon, 91.6%; in the experiment on HT29 colon it was 91.1%. For the same molecule, the growth is -0.671% (active) with SNB-75 CNS; -9.43% (active) in the experiment with SNB-19 CNS; 3.81% (active) in the experiment on U251 CNS; 56.1% in the experiment with PC-3 prostate; 46.1% in the experiment on SK-MEL-5 melanoma; 51.6% in the experiment with UACC-62 melanoma. In addition, the values for the growth in the experiment on LOX IMVI melanoma and in the experiment on SK-MEL-28 melanoma were 23.2% and 55%, respectively.

Consider `COc1ccc(OC)c(CCn2cncc2-c2c[nH]c3ccc(Cl)cc23)c1`, for which the growth is 60.5% with DU-145 prostate; 15.8% in the experiment with K-562 leukemia; 45.9% in the experiment with MALME-3M melanoma; 62.6% in the experiment on MDA-MB-231 breast; 62.8% with RXF 393 renal; 50.5% in the experiment with SF-268 CNS. Also, the growth in the experiment with SF-295 CNS is 28.9%; in the experiment with SF-539 CNS, 71.6%; in the experiment on UACC-257 melanoma, 23%; in the experiment with M14 melanoma, 48.4%; in the experiment on HCT-15 colon, 32.8%; in the experiment with HT29 colon, 10.1%. Further, the growth is 21.4% in the experiment on SNB-75 CNS; 60.4% in the experiment on SNB-19 CNS; 47.1% in the experiment on U251 CNS; 39.1% in the experiment on PC-3 prostate; -19.8% (active) with SK-MEL-5 melanoma; 40.7% in the experiment with UACC-62 melanoma. Also, the growth in the experiment on LOX IMVI melanoma is 47.3%; in the experiment on SK-MEL-28 melanoma it was 67.7%.

For the molecule `O=C(O)CC1CCN(c2ccc3nnc(Cl)n3n2)CC1`, the growth with DU-145 prostate was 107%; in the experiment on K-562 leukemia, 105%; in the experiment on MALME-3M melanoma, 102%; in the experiment with MDA-MB-231 breast it was 112%; in the experiment on RXF 393 renal, 109%; with SF-268 CNS it was 100%. In addition, the growth is 102% in the experiment on SF-295 CNS; 102% with SF-539 CNS; 109% in the experiment with UACC-257 melanoma; 94.6% in the experiment on M14 melanoma; 98.8% in the experiment with HCT-15 colon; 101% in the experiment with HT29 colon. For the same molecule, the growth in the experiment on SNB-75 CNS was 84.7%; with SNB-19 CNS, 100%; in the experiment with U251 CNS, 110%; in the experiment with PC-3 prostate it was 104%; in the experiment with SK-MEL-5 melanoma, 101%; in the experiment with UACC-62 melanoma, 95.5%. Further, the growth was 95.6% with LOX IMVI melanoma and 102% in the experiment on SK-MEL-28 melanoma.

`CCOP(=O)(OCC)OC[C@]12CC[C@@H](C)[C@H](C)C1C1=CC[C@@H]3[C@@]4(C)CCCNC(C)(C)[C@@H]4CC[C@@]3(C)[C@]1(C)CC2` (stereo not given in full): the growth is 1.04% (active) in the experiment with DU-145 prostate; -59.7% (active) in the experiment with K-562 leukemia; 20% in the experiment on MALME-3M melanoma; 39% with MDA-MB-231 breast; 16.6% in the experiment on RXF 393 renal; 37.4% with SF-268 CNS. Also, the growth is 18.6% in the experiment on SF-295 CNS; 60.2% in the experiment with SF-539 CNS; 13.4% in the experiment on UACC-257 melanoma; -65.7% (active) in the experiment on M14 melanoma; -8.25% (active) in the experiment on HCT-15 colon; -30.6% (active) with HT29 colon. Moreover, the growth with SNB-75 CNS was 66.8%; with SNB-19 CNS, 17%; in the experiment on U251 CNS it was -59.1% (active); in the experiment on PC-3 prostate, 10.9%; in the experiment with SK-MEL-5 melanoma, -8.29% (active); in the experiment with UACC-62 melanoma, -12.6% (active). Moreover, the growth in the experiment with LOX IMVI melanoma is -86.3% (active); in the experiment with SK-MEL-28 melanoma, -2.47% (active).

As to `O=C(CSc1cc[n+](CCCCO)c2ccccc12)n1ccc2ccccc21`, the growth in the experiment on DU-145 prostate was 110%; in the experiment with K-562 leukemia, 98.2%; in the experiment on MALME-3M melanoma, 99.7%; in the experiment on MDA-MB-231 breast, 88.2%; with RXF 393 renal, 107%; in the experiment on SF-268 CNS, 109%. Also, the growth in the experiment on SF-295 CNS was 99.7%; in the experiment with SF-539 CNS, 99.2%; with UACC-257 melanoma it was 95.2%; with M14 melanoma, 96.6%; in the experiment with HCT-15 colon, 104%; in the experiment on HT29 colon, 103%. Also, the growth with SNB-75 CNS is 96.1%; in the experiment on SNB-19 CNS, 100%; in the experiment with U251 CNS, 96.3%; in the experiment with PC-3 prostate, 97.6%; in the experiment with SK-MEL-5 melanoma, 98.7%; in the experiment with UACC-62 melanoma, 93.5%. The growth in the experiment on LOX IMVI melanoma is 103%; in the experiment with SK-MEL-28 melanoma it was 110%.

As for `CCCCCCNC(=O)Oc1ccc(/C(=C(/C)c2ccc(Cl)cc2)c2ccc(OCCN3CCCCCC3)cc2)cc1`, the growth in the experiment with DU-145 prostate is 86.3%; with K-562 leukemia, 8.93% (active); in the experiment on MALME-3M melanoma it was 75.4%; in the experiment on MDA-MB-231 breast, 76.1%; in the experiment on RXF 393 renal it was 44.1%; in the experiment on SF-268 CNS, 77.2%. Besides, the growth with SF-295 CNS is 70%; in the experiment on SF-539 CNS, 67%; with UACC-257 melanoma, 75.1%; in the experiment on M14 melanoma, 30.9%; in the experiment on HCT-15 colon it was 9.59% (active); in the experiment on HT29 colon it was 21.3%. Further, the growth in the experiment on SNB-75 CNS was 99.6%; with SNB-19 CNS it was 68.4%; in the experiment on U251 CNS, 55.8%; in the experiment on PC-3 prostate, 49.2%; in the experiment on SK-MEL-5 melanoma, 73.6%; in the experiment with UACC-62 melanoma it was 63.8%. For the same molecule, the growth with LOX IMVI melanoma is 32.8%; with SK-MEL-28 melanoma, 84%.
